# SMN2 splice enh = increases expression of the SMN2 splice variant. 210,000 tested, 2.8% active. Potency, µM (doses to about 46.1 µM), for inactives: at the top dose activity change, positive = activation, hits mostly activators. HEK293 SMN2-luciferase splicing reporter, luminescence, 30-36 h; note: % of control where 0% means no effect; nearly all actives have a fitted effect of over 55% in size
#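 qHTS luciferase splicing reporter: luminescence rises when SMN2 exon 7 is included in transfected HEK293 cells. Compound exposure lasted 30-36 h at 37C, with 4.5 mM final sodium butyrate as control, followed by a ONE-Glo read.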
# ELG1 repair inh = ELG1-dependent DNA repair inhibition; Potency, µM (highest dose often 46.1 µM), for the others: top-dose activity change, negative = inhibition, most hits filed as inhibitors; AID 504467; HEK293T ELG1-luciferase reporter, luminescence, 16 h; DNA damage induced by 5-fluorouridine; 330,000 tested, 2.3% active; note: % is set by controls: 0 for no effect and ±100 for the full control effect; nearly all actives have a fitted effect of over 55% in size
#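 5-Fluorouridine DNA damage + compound/DMSO, 2,000 cells/well, 16 h, 37 °C/5% CO2. ONE-Glo, 30 min RT, luminescence. Readout = decrease in reporter signal.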
# FLuc modulator = inhibits or activates purified firefly luciferase, miR-21 counter-screen | P08659 | purified FLuc, Km substrates, luminescence inhibition | Potency, µM (doses to about 57.5 µM), without a hit: at the highest dose activity change, negative = inhibition, actives largely listed as inhibitors | 360,000 tested, 6.9% active;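 note: plate controls were vehicle for no effect and reference inhibitor for full effect; nearly all actives have a fitted effect of over 55% in size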
# Target sequence (P08659 whole entry, looked up): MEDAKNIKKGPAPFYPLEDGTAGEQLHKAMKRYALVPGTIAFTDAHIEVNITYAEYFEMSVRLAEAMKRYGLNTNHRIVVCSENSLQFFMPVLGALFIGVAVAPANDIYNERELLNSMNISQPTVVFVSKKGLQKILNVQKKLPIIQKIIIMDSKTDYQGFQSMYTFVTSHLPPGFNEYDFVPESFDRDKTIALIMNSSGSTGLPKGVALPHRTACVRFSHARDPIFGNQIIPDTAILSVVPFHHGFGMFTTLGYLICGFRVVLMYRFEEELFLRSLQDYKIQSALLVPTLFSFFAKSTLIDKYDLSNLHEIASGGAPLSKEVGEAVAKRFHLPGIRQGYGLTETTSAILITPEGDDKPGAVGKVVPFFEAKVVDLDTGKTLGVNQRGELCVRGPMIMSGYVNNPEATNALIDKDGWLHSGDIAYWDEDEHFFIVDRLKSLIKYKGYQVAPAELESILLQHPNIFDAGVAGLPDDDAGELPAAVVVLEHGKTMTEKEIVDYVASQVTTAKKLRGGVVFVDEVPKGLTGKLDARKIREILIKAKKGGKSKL
#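 Biochemical qHTS of compounds, final roughly 60 µM downward over six points, against 10 nM purified firefly luciferase using Km concentrations of substrates (10 uM D-luciferin, 10 uM ATP) in Tris acetate pH 7.5 buffer; luminescence output.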
# Rab9 promoter act = activates the Rab9 promoter | Potency, µM (titrated, usually from 9.22 µM), inactives show at the highest dose activation, negative = inhibition, most hits filed as activators | 320,000 tested, 2.8% active | Huh7 Rab9 promoter-luciferase reporter, luminescence, 24 h; note: % of control where 0% means no effect; nearly all actives have a fitted effect of over 60% in size
#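 Luminescence from Amplite-detected luciferase (10 minutes, ambient) reports Rab9 promoter activation. Before that, stable Rab9-luciferase Huh7 cells (1500/well, reduced-serum OP-MEM I plus 10% FBS) were exposed to compound for 24 hours at 37C.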
# NPC1 promoter act = NPC1 promoter activation | 320,000 tested, 2.4% active | Potency, µM (titrated, usually from 9.22 µM), for inactives: top-dose activation, most hits filed as activators | Huh7 NPC1 promoter luciferase reporter, 24 h; note: % of control where 0% means no effect; nearly all actives have a fitted effect of over 60% in size
#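 NPC1 promoter–luciferase Huh7 cells; 24 h compound; luminescence.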
# ELG1 genotox = inducers of genotoxicity in HEK293T ELG1-luciferase cells; HEK293T ELG1-luciferase reporter, luminescence, 16 h; Potency, µM (top dose mostly 46 µM), without a hit: at the top dose activity change, positive = activation, most hits filed as activators; 330,000 tested, 1.3% active; AID 504466; note: % of control where 0% means no effect; nearly all actives have a fitted effect of over 60% in size
#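 DMSO vehicle served as control against compound-treated ELG1-luciferase HEK293T cells; exposure lasted 16 hr at 37 °C and 5% CO2, followed by ONE-Glo luminescence detection after 30 min.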
# * = called active by the depositor; ? = inconclusive; · = no result given; [ ] = another dose, or the depositor's remark. Only some compounds are listed: those with a hit (about 9.2% of all), similar ones and a draw of the others. Calls come from the whole dose curve; as a rule, active = well fitted curve in the direction sought with a large enough effect; inconclusive = small, poorly fitted or top-dose-only effect, or another doubt; inactive = no such curve, though single readings can be large; an effect the other way counts as inactive or inconclusive. Potency is the fitted concentration of half-maximal effect.
SMILES,SMN2 splice enh,ELG1 repair inh,FLuc modulator,Rab9 promoter act,NPC1 promoter act,ELG1 genotox
Cc1ccc(Cn2nnc(C(=O)Nc3cccc(C)c3C)c2N)cc1,-11%,13%,2%,-4%,1%,11%
N#Cc1cnc2cc(-c3ccccc3)nn2c1N,·,?,?,?,?,13%
COc1cccc(/C=N/NC(=O)CNC(=O)c2ccco2)c1O,·,8.2µM*,?,-1%,7%,0%
CCOc1ccc(/C=N/NC(=O)Cc2ccccc2)cc1CN1CC2CC(C1)c1cccc(=O)n1C2 (stereo not given),·,?,3%,-5%,-1%,0%
CCOc1ccc(-n2nc(CO)c(C(=O)NCC(C)O)n2)cc1 (stereo not given),-5%,·,?,·,·,·
CCC(=O)Nc1c(-c2ccc3ccccc3c2)nc2ccccn12,·,?,3.8µM*,?,17%,11%
CN(c1cccc(NC(=O)CN(c2cccc(Cl)c2)S(=O)(=O)c2ccccc2)c1)S(C)(=O)=O,·,26µM*,2%,2%,-2%,-10%
CCOc1ccc(C(=O)NCCc2ccccc2)cc1,3.5µM*,?,1.1µM*,0.32µM*,0.4µM*,0.58µM*
CCc1nnc(NS(=O)(=O)c2ccc(N/C=C\C(=O)c3cccc(OC)c3)cc2)s1,3%,10%,17µM*,-7%,1%,10%
COc1cc(OC)c(-c2nc(-c3ccncc3)no2)cc1OC,·,?,-1%,2%,0%,-3%
CCOc1ccc(N(C)Cc2cc(=O)oc3ccc(OCC)cc23)cc1,·,-3%,0%,-2%,1%,-5%
O=C(Nc1nc2ccccc2[nH]1)c1cccc([N+](=O)[O-])c1,11µM*,?,?,1.4µM*,3.5µM*,9%
COC(=O)c1cc2ccc(OC)cc2c2cc(OC)c(OC)cc12,·,13µM*,·,·,·,-6%
CC1CN(C(=O)Nc2ccc(C(=O)NCCc3ccccc3)cc2)c2ccccc2S1 (stereo not given),14µM*,·,-10%,·,·,·
O=C(c1ccco1)N1CCN(C(c2ccccc2)c2nnnn2Cc2cccs2)CC1 (stereo not given),-14%,15%,5%,4%,1%,0%
Cc1cc(N/N=C/c2cccc([N+](=O)[O-])c2)nc(-n2nc(C)cc2C)n1,·,-7%,-2%,-13%,0%,6%
Cc1ccc(C)c(OCC(=O)O/N=C(\N)c2cccnc2)c1,·,?,-18%,11%,-1%,4%
O=C(CC(Nc1ccccc1Cl)C(=O)OCC(=O)c1cccs1)c1ccccc1 (stereo not given),-8%,?,-18%,15%,5%,?
Cc1ccc(NC(=O)CN2C(=O)S/C(=C\c3ccc(-c4cccc(C(=O)O)c4C)o3)C2=O)cc1C,18%,-4%,?,-4%,0%,0%
C/C(=N\NC(=O)c1c(Cl)cnn1C)c1cccc(NC(=O)c2ccc(C)cc2)c1,·,?,2.4µM*,?,?,4%
COc1ccc(/C=C(\C#N)c2nc3ccccc3[nH]2)cc1O,·,?,9.5µM*,?,?,?
CCOc1ccccc1C(=O)N1CC(=O)Nc2ccc(Cl)cc2C1c1ccccc1 (stereo not given),-7%,·,-12%,·,·,·
Cc1ccc(NC(=O)c2ccccc2NC(=O)c2cccs2)cc1,·,?,?,4%,-9%,4%
CCOc1ccc(/C=C/C(=O)c2ccc(-c3ccccc3)cc2)cc1,-20%,3%,-8%,-5%,2%,-5%
COCCNc1nnc(SCC(=O)Nc2nnc(-c3ccccc3)o2)s1,·,20%,19µM*,-5%,-1%,12%
SMILES,SMN2 splice enh,ELG1 repair inh,FLuc modulator,Rab9 promoter act,NPC1 promoter act,ELG1 genotox
NS(=O)(=O)c1ccc(NC(=O)Nc2cccc3ccccc23)cc1,-7%[9.22 µM],-2%,-10%,-8%,0%,3%
O=C1C(c2cccc(Br)c2)N(CCc2ccccc2)C(=O)CN1C1CCCCC1 (stereo not given),·,·,-7%,·,·,·
Cc1ccc(Cl)cc1N1CCN(C(=O)c2cn(C)c3ccc(S(=O)(=O)N4CCC(C)CC4)cc3c2=O)CC1,7%,·,2%,·,·,·
CC(C)C(=O)N/N=C/c1ccc(OCc2ccccc2)cc1,-6%,2%,-14%,1%,2%,4%
CCN(CC)C(=O)c1sc2c(c1C)c(=O)n(-c1ccc(C)c(C)c1)c(=O)n2Cc1cccc(Cl)c1,·,·,-1%,·,·,·
Cc1ccc(-c2nnc(SCC(=O)N3CCc4ccccc43)o2)cc1,0%,·,2%,·,·,·
C(=N\Nc1nc2ccccc2s1)/c1ccco1,1.6µM*,?,1.2µM*,1.3µM*,2.2µM*,?
CCCCC(=O)N1CCN(c2nc3ccc(F)cc3s2)CC1,·,?,6µM*,0.5µM*,0.56µM*,-5%
COc1ccc2[nH]c(-c3cccc(F)c3)cc(=O)c2c1,11µM*,?,15µM*,-6%,22%,13µM*
COCC1CCCN(C(=O)c2ccc3oc(CCCc4ccccc4)nc3c2)C1 (stereo not given),·,9%,?,11%,4%,1%
CCN(CC)c1ccc(NC2=C(Cl)C(=O)c3ccccc3C2=O)cc1,-109%,?,12µM*,-35%,-38%,2.9µM*
COc1cccc(C(=O)NCCC2=CCCCC2)c1,?,?,3µM*,0.63µM*,0.56µM*,?
COc1ccc(Cc2nc(C(=O)NCc3ccccc3OC)cs2)cc1,-14%,-7%,-12%,-3%,-5%,-2%
CCn1c(C)nc2cc(C(=O)OC(C(F)(F)C(F)F)C(F)(F)C(F)F)ccc21,-26%,?,3.8µM*,?,?,16µM*
COc1ccc(-c2c[n+]3c(n2-c2ccc(C)cc2)CCCCC3)cc1,·,0.92µM*,0%,-50%,-34%,-8%
COCCN=C1Sc2nc3cc(C)c(C)cc3cc2CN1Cc1cccs1,·,?,-7%,17%,0%,3%
Cc1ccc(Cn2nc(-c3ccccc3)nc2-c2ccccc2)cc1,?,?,15µM*,3.5µM*,?,?
Cc1cc(C(=O)COC(=O)c2ccc(Cl)c(S(N)(=O)=O)c2)c(C)n1C1CC1,·,?,4.8µM*,1.8µM*,4µM*,15%
Cc1cc(C)c2c(CC(=O)N(Cc3ccccc3)C3CCS(=O)(=O)C3)coc2c1 (stereo not given),2%,·,2%,·,·,·
COc1cccc(/C=C2\Oc3cc(OCC(=O)N4CCC[C@H]4C(=O)O)ccc3C2=O)c1,·,27%,2.7µM*,-3%,0%,8%
CNCCCOc1ccc2c(c1)CCC2,11%,?,-1%,24%,16%,5%

# High-throughput results: PubChem BioAssay, National Center for Advancing Translational Sciences (NCATS)
